Screens: PubChem, National Center for Advancing Translational Sciences (NCATS)
Shown are actives, neighbours in structure and some others; about 4.7% of the full set was active somewhere.
TRHR PAM = qHTS for Small Molecule Agonists and Allosteric Enhancers of Human TRH Receptor: Primary Screen for Enhancers; actives 0.66% (n = 360,000); enhancement, % at 2 µM; AID 493056, 2011; TRHR cells, fluo-8 calcium fluorescence, EC20 TRH enhancement; Thyrotropin-releasing hormone receptor (Homo sapiens), P34981; in the data active means enhancement above about 30%; further: 0% is about no effect
Target sequence (P34981 whole entry, looked up): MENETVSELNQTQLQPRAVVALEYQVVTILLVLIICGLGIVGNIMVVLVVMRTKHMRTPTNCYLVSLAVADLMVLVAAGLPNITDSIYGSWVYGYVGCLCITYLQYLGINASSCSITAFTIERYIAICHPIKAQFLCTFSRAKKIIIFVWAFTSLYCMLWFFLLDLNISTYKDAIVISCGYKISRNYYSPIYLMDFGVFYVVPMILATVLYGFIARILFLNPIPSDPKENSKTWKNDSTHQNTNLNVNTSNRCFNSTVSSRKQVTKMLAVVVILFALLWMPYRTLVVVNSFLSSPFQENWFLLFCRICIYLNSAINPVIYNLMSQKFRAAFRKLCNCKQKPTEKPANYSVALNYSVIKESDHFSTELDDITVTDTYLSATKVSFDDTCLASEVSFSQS
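Enhancer read-out: after compound pinning and an initial kinetic agonist-mode read, an EC20 of TRH (10 nM final) was injected and fluo-8 calcium signal (Ex 480/Em 530) followed at 1 s/cycle for 100 cycles in TRHR-expressing cells.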
D1 antagonist = Antagonist of Human D 1 Dopamine Receptor: qHTS; D(1A) dopamine receptor (Homo sapiens), P21728; activity change, negative = inhibition, % at 10 µM; AID 504652, 2011; HEK293 TREx D1 cells, calcium flux, dopamine EC80; stronger effect = lower value; actives 3.2% (n = 360,000); in the data active means activity change below about -30%; further: on the % scale 0 is the no-effect control and ±100 the full control effect
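Antagonism measured as reduced calcium response to an EC80 dopamine addition following 180 s compound pre-read; cells were inducible HEK293 Trex D1 plated overnight at 30 C, read kinetically at 1 cycle/sec.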
D1 potentiator = Potentiators of Human D1 Dopamine Receptor: qHTS; D(1A) dopamine receptor (Homo sapiens), P21728; HEK293 TREx D1 cells, calcium flux, dopamine EC20 potentiation; potentiation, % at 10 µM; actives 0.036% (n = 360,000); AID 504651, 2011; in the data active means potentiation above about 30%; further: 0% is about no effect
TRHR ag = qHTS for Small Molecule Agonists and Allosteric Enhancers of Human TRH Receptor: Primary Screen for Agonists. TRHR cells, calcium flux fluo-8, FDSS agonist mode. AID 493084, 2011. Thyrotropin-releasing hormone receptor (Homo sapiens), P34981. activation, % at 2 µM. actives 0.18% (n = 360,000); further: 0% is about no effect
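TRHR-expressing cells loaded with fluo-8 calcium dye; 23 nL library compound pin-transferred, kinetic FDSS fluorescence (Ex 480/Em 530) recorded about 180 s for agonist-induced calcium release, before a 10 nM TRH EC20 addition for potentiator mode.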
D1 agonist = Allosteric Agonists of the Human D1 Dopamine Receptor: qHTS | D(1A) dopamine receptor (Homo sapiens), P21728 | HEK293 T-REx D1 cells, calcium flux, agonist mode | activation, % at 2 µM | actives 1% (n = 360,000) | AID 504660, 2011; further: 0% is about no effect
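Inducible HEK293 T-REx D1 cells, force-coupled to calcium signalling, were plated at 4000 cells/well with tetracycline and held overnight at 30 C. After no-wash calcium dye loading, compound-evoked calcium rise over 180 s flagged agonists.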
* marks the source's active call; other numbers are inactive results; . = no result given; ! = a repeat was not active. Unless noted, no stated cut-off is given here; in the data, active means activation above about 30%; inactive means the rest.

SMILES | TRHR PAM | D1 antagonist | D1 potentiator | TRHR ag | D1 agonist
CC(C)(C)C(=O)Cn1c(=O)n(-c2ccc(Cl)c(Cl)c2)c(=O)c2c3c(sc21)CCCC3 | 13 | -11 | 0 | 1 | 0
COc1ccc(C(=O)CC(=O)c2ccc(OC)cc2)cc1 | -1 | -28 | -5 | 1 | 1
CSc1cccc(CN2CCC(CO)(Cc3cccc(C(F)(F)F)c3)CC2)c1 | -9 | 13 | -1 | 6 | 41*
COc1cc(C)c(Cl)cc1S(=O)(=O)N1CCSC1 | -4 | -23 | 1 | -1 | 4
CC1CN(S(=O)(=O)c2ccc(C(=O)OCc3ccc(C#N)cc3)cc2)CC(C)O1 (stereo unspecified) | -3 | 0 | . | 0 | 34*
Cc1nn(C(=O)/C(C#N)=C/N(C)C)c(C)c1C | -4 | -9 | 9 | 0 | 2
O=C(NCCN1CCOCC1)c1ccc(-c2ccccc2)cc1 | -5 | -36* | 5 | 0 | 4
CCc1ccc(N2CCn3c2nc2c3c(=O)n(Cc3c(F)cccc3Cl)c(=O)n2C)cc1 | -6 | -21 | -2 | 0 | 6
CCOc1ccc(Br)cc1/C=N/O | 1 | 5 | -1 | 0 | 2
CCC(=O)N1CCCc2cc(S(=O)(=O)N3CCC(C(=O)Nc4ccc(F)c(F)c4)CC3)ccc21 | -3 | -32* | -7 | -1 | 1
Brc1ccc(CNCCCSc2nnnn2-c2ccccc2)cc1 | 0 | -4 | 1 | 1 | 95*
CCOc1ccc(-c2cc(C(=O)NCCc3ccc(C)cc3)c3ccccc3n2)cc1 | -9 | 0 | 3 | 1 | -1
Cc1ccc2c(=O)cc(C(=O)Nc3ccc(S(=O)(=O)Nc4nc(C)cc(C)n4)cc3)oc2c1 | -10 | -9 | 4 | 0 | 0
CNc1nc(-c2ccc([N+](=O)[O-])cc2)cs1 | -16 | -5 | -7 | -1 | 2
CC(=O)c1cccc(OCC(O)CNCCc2ccc(Cl)cc2)c1 (stereo unspecified) | 2 | -6 | -1 | 1 | 26
Cc1ccc(NC(=O)CCN2CCN(CCO)CC2)cc1C | 0 | 3 | -1 | 0 | 0
O=C(Cc1ccccc1)Nc1ccc(C(=O)Nc2ccc(O)cc2)cc1 | 18 | -12 | 0 | 0 | 33*
Cc1ccccc1NC(=O)CSc1ccc(-c2ccco2)nn1 | -6 | -71* | -9 | 0 | 4
CC(=O)c1ccc(NC(=O)c2ccc(-c3ccc(Cl)cc3)o2)cc1 | 3 | -5 | -2 | 1 | 2
CCOc1ccccc1NC(=O)CSc1cn(CC(=O)N2CCCCCC2)c2ccccc12 | -5 | 0 | -1 | 0 | 0
COCCN1CCn2c(nc3cc(NC(=O)c4ccc(OC)cc4)ccc32)C1 | -2 | -52* | -1 | 0 | 0
Cn1ncc2c(=O)n(CC(=O)NC34CC5CC(CC(C5)C3)C4)cnc21 | -1 | -34* | 3 | 1 | 2
O=C(c1ccc(NC(=S)NCc2ccc(Cl)cc2)cc1)N1CCCCC1 | 5 | -18 | 0 | -2 | 49*
CC(=O)Oc1ccc(/C=C2/Oc3ccccc3C2=O)cc1 | -7 | 11 | 1 | 3 | 12
Cc1nc(-c2ccc(S(=O)(=O)N3CCCN(CCc4ccccc4)CC3)s2)cs1 | -1 | -22 | -4 | 1 | 31*
SMILES | TRHR PAM | D1 antagonist | D1 potentiator | TRHR ag | D1 agonist
CN(C)c1ccc(C(=O)/C=C/c2ccccc2)cc1 | -4 | -6 | -4 | 0 | 2
COc1ccc(C2CNC(=O)C2)cc1OC1CCCC1 (stereo unspecified) | -16 | -42*! | 2 | 0 | 1
COc1cc(C2/C(=C(\O)c3ccc4c(c3)OCCO4)C(=O)C(=O)N2Cc2ccco2)cc(OC)c1OC (stereo unspecified) | -1 | -33* | -8 | 0 | 1
CCCOc1ccc(-c2nc(SCc3ccccc3)[nH]c(=O)c2C#N)cc1OC | -2 | -7 | -5 | -1 | 0
Cc1cc(Cl)cc(Cl)c1OCCOCCN(C)C | 3 | -5 | -5 | 1 | 4
O=C(Cn1[nH]c(=O)c2ccccc2c1=O)N1CC=C(c2ccccc2)CC1 | -7 | -30* | -8 | 1 | 3
CC(C)N(CCC(=O)c1ccc2ccccc2c1)Cc1ccccc1 | -19 | -32* | -7 | 14 | 1
O=C(c1cc(-c2ccc(Cl)cc2Cl)on1)N1CCCC1 | -2 | 0 | -6 | -1 | 1
O=C(O)c1ccccc1-c1nc2ccccc2c(=O)[nH]1 | 15 | -40* | 5 | 1 | -1
CCc1ccc(-n2c(=O)c3c4c(sc3n(Cc3cc(=O)n5c(C)cccc5n3)c2=O)CCC4)cc1 | -3 | 7 | 6 | 0 | -2
O=C(COc1ccc2ccccc2c1)NNC(=O)Cc1ccccc1 | 4 | -8 | -7 | -1 | 5
CN(C)c1ccc(Nc2ncnc3c2c(-c2ccccc2)cn3-c2cccc(Cl)c2)cc1 | -1 | -4 | 0 | 0 | -4
COCCc1nn2c(=O)cc(COC(=O)c3ccc(C(C)(C)C)cc3)nc2s1 | 11 | 6 | 2 | 1 | 17
CCCN(CCC)CCNC(=O)C1CCCN(S(=O)(=O)c2cccc3nsnc23)C1 (stereo unspecified) | -2 | 19 | 4 | -1 | -2
O=C1c2oc3ccccc3c(=O)c2C(c2ccc(Br)cc2)N1c1ccccn1 (stereo unspecified) | -10 | 0 | 2 | 1 | 1
CCC(=O)N1CCc2cc(Br)cc(S(=O)(=O)N3CCCC(C(=O)Nc4cccc(F)c4)C3)c21 (stereo unspecified) | 4 | -3 | 2 | -1 | 0
CN1CC(=O)Nc2cc(C(=O)O)ccc21 | 1 | -31* | -2 | 0 | -1
Cc1ccc2cccc(NC(=O)c3ccc(-c4ccc(Cl)cc4Cl)o3)c2n1 | 1 | 0 | -4 | 1 | -1
COc1ccc(C2=NCCn3nc4ccccc4c32)cc1 | 1 | -45* | -3 | 0 | 0
CCc1ccccc1NC(=O)CSc1ncc2c(n1)-c1cc(Cl)ccc1N(Cc1ccccc1)S2(=O)=O | -2 | -50* | 1 | 1 | 1
Cc1cc(C)cc(OC(=O)CCN2C(=O)C3C4C=CC(C5CC45)C3C2=O)c1 (stereo unspecified) | 0 | 4 | 0 | -2 | 0
